Screening data as filed in PubChem BioAssay.
Hits are enriched below; roughly 8.9% of the tested compounds scored in any of these assays.
ALDH1A1 inh: blocks purified human ALDH1A1 activity. Purified ALDH1A1, NADH fluorescence, propionaldehyde substrate. Potency, µM (doses to about 75.3 µM), inactives show at the top dose activity, negative = inhibition, hits mostly inhibitors. P00352. 220,000 tested, 7.3% active; active means well fitted inhibition curve with a large enough effect, not every such curve was filed as active; inconclusive means small, poorly fitted or top-dose-only effect, or another doubt; inactive means no such curve, though single readings can be large or run the other way;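 further: potency means the concentration at half of the fitted maximal effect; plate controls were no enzyme wells and a reference inhibitor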
NPSR antagonist: antagonists of human neuropeptide S receptor cAMP signaling | Q6W5P4 | CHO-NPSR cells, cAMP TR-FRET, antagonist mode | Potency, µM (titrated, usually from 38.3 µM), without a hit: at the top dose activity change, negative = inhibition, actives largely listed as inhibitors | 220,000 tested, 1% active | AID 1461; further: potency means the concentration at half of the fitted maximal effect; nearly all actives have a fitted effect of over 50% in size
12-hLO inh: 12-hLO (ALOX12) enzyme inhibition; P18054; purified 12-hLO, xylenol orange hydroperoxide absorbance; Potency, µM (top dose mostly 57.1 µM), for the others: at the top dose activity change, negative = inhibition, actives largely listed as inhibitors; 150,000 tested, 0.12% active; further: potency means the concentration at half of the fitted maximal effect; nearly all actives have a fitted effect of over 55% in size
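150 nM 12hLO, 25 mM Hepes pH 7.0 + 0.01% Triton X-100; cpd preinc 15 min RT; 40 uM arachidonic acid, 30 min RT; Fe-XO 30 min; A573/A405 ratio as read-out.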
IMPase Li inh: membrane-permeable IMPase blocker, potentiated with lithium; Potency, µM (doses to about 59.4 µM), without a hit: at the top dose activity, negative = IMPase inhibition, most hits filed as inhibitors; AID 1457; 210,000 tested, 0.35% active; CHO-M1 cells, IP1 TR-FRET (IP-One), carbachol + lithium;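 further: IP1 builds up when IMPase is blocked and the TR-FRET signal falls; potency means the concentration at half of the fitted maximal effect; plate controls were basal vehicle for no effect and high inhibitor control for full effect; nearly all actives have a fitted effect of over 50% in size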
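CHO-M1, 2000 cells/well, 16–30 h culture; cpd + low Li+, 30 min 37C; lysis with d2-IP1/Eu-anti-IP1 Ab, 10 min RT; TR-FRET 665/620 ratio and 620 channel; AC50 via Hill.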
IMPase inh: membrane-permeable compound that blocks inositol monophosphatase; 120,000 tested, under 10 active; CHO-M1 cells, IP1 accumulation, HTRF TR-FRET ratio; inhibition (IP1 accumulation), % at 46.1 µM; AID 901; P97697; active means well fitted curve in the direction sought with a large enough effect in the signal ratio, not every such curve was filed as active; inconclusive means small, poorly fitted or top-dose-only effect, or a change in a side signal; inactive means no such curve, though single readings can be large or run the other way; the % refers to the signal ratio;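 further: cells stimulated with carbachol in lithium chloride buffer; plate controls were DMSO basal wells for no effect and reference inhibitor wells for full effect; higher means more IMPase inhibition seen as more IP1 and lower FRET ratio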
Target sequence (P97697 whole entry, looked up): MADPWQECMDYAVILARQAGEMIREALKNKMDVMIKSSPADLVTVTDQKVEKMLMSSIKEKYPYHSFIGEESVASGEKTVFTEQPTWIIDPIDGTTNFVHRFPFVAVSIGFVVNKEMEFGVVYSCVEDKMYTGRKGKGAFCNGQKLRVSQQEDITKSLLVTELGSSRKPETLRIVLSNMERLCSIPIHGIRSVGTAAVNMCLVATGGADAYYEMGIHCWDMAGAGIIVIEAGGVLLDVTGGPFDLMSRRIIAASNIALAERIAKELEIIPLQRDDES
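Measured: the HTRF emission ratio (665/620 nm) plus the 620 nm donor channel, each fitted to the Hill equation to give AC50. Cells were CHO-M1 given compounds up to 46 uM and a 30 min carbachol stimulation at 37C.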
HPGD inh: HPGD (human) dehydrogenase inhibition. P15428. purified HPGD, NADH fluorescence kinetic, PGE2 substrate. Potency, µM, for inactives: top-dose activity change, negative = inhibition, usual class: inhibitors. 150,000 tested, 4.3% active. AID 894; active means well fitted inhibition curve with a large enough effect, not every such curve was filed as active; inconclusive means small, poorly fitted or top-dose-only effect, or another doubt; inactive means no such curve, though single readings can be large or run the other way; further: potency means the concentration at half of the fitted maximal effect
Target sequence (P15428 whole entry, looked up): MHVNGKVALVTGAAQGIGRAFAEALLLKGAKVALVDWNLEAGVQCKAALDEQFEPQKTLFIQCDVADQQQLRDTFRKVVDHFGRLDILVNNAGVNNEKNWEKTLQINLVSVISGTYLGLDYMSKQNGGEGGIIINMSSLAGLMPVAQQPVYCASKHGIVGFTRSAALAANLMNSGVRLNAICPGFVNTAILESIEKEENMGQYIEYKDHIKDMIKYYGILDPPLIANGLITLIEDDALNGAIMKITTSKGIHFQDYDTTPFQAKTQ
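NADH formation kinetics: reaction with 30 uM PGE2 and 1 mM NAD+ (final), 20 nM enzyme, Tris-HCl pH 8 with Tween 20, after 15 min compound preincubation at room temperature. Fluorescence change, last versus first of five reads.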
Starred values were filed as active, the others as inactive; ? = inconclusive; nt = no result shown; [ ] = another dose, or the depositor's remark. Unless noted, the call rests on the fitted dose curve; in most records, active means well fitted curve in the direction sought with a large enough effect; inconclusive means small, poorly fitted or top-dose-only effect, or another doubt; inactive means no such curve, though single readings can be large; an effect the other way counts as inactive or inconclusive. Unless noted, on the % scale 0 is the no-effect control and ±100 the full control effect.

SMILES	ALDH1A1 inh	NPSR antagonist	12-hLO inh	IMPase Li inh	IMPase inh	HPGD inh
CCOC(=O)C1CCCN(C(=O)c2ccc3c(c2)N(Cc2ccccc2)C(=O)c2ccccc2S3=O)C1 (stereo not drawn)	20µM*	-51.1%	nt	25.1%	nt	nt
CC(C)=NOc1cc(NC(=O)CCl)cc([N+](=O)[O-])c1	0.178µM*	-31.0%	-1.5%	-3.5%	nt	-9.6%
CCOC(=O)c1ccoc1CSCc1ccc(C(=O)OC)o1	25.1µM*	-10.2%[46.1 µM]	-6.7%	27.6%[38.3 µM]	18.8	-18.2%
CCc1nnc(NC(=O)c2csc3c2CCC(C)C3)s1 (stereo not drawn)	4.2%	17.0%	nt	2.1%	nt	nt
COc1cc(C(=O)Nc2ccccc2-c2nnn(CC(N)=O)n2)cc(OC)c1OC	-5.0%	29.9%[46.1 µM]	1.5%	-23.5%[38.3 µM]	-24.5	-16.3%
COCCN(C(=O)c1csnn1)C(C(=O)NC1CCCCC1)c1sccc1C (stereo not drawn)	?	-10.8%[46.1 µM]	6.9%	-6.5%[38.3 µM]	1.3	-15.2%
COc1ccc2cc(C(=O)c3ccccc3)c(=O)oc2c1	14.1µM*	-8.2%[46.1 µM]	-8.6%	-13.4%[38.3 µM]	9.3	-12.4%
CCOc1ccc(C(=O)CC(Sc2ccc(C)cc2)C(=O)O)cc1 (stereo not drawn)	1.58µM*	-28.5%	nt	6.8%	nt	nt
CN(C)c1ccc(C(CN)c2c[nH]c3ccccc23)cc1 (stereo not drawn)	15.8µM*	-16.5%	nt	15.5%	nt	nt
Cc1sc2nc(C3CCCCC3)nc(SCC(=O)N3CC(=O)Nc4ccccc43)c2c1C	2.1%	0.7%[46.1 µM]	1.0%	7.3%[38.3 µM]	2.1	-9.5%
C=CCNC(=O)/C(C#N)=C/c1c(N(Cc2ccccc2)Cc2ccccc2)nc2ccccn2c1=O	7.08µM*	?	-6.6%	7.0%	7.3	-18.1%
COc1cc(/C=C/c2nc3ccccc3s2)cc(OC)c1O	?	-49.2%	nt	-18.4%	nt	nt
O=S(=O)(NC1CCCC1)c1ccc(S(=O)(=O)N(Cc2cccs2)CC2CCCO2)cc1 (stereo not drawn)	25.1µM*	-15.0%[46.1 µM]	1.3%	14.5%	15.5	-16.3%
CCN(CC)C(=O)c1[nH]cnc1C(=O)N[C@@H](CC(C)C)C(=O)OC(C)(C)C	-4.8%	-0.3%	nt	-3.1%	nt	nt
Nc1nc(-c2ccccc2)c(N=Nc2ccc(Cl)cc2)s1	28.2µM*	4.9%	-0.2%	-1.4%	nt	?
O=C(c1ccc(CNc2c(N3CCCC3)c(=O)c2=O)cc1)N1CCN(C2CCCCC2)CC1	-4.6%	12.1%	-2.2%	11.2%	nt	-18.9%
COc1ccc(NC(=S)Nc2cc(S(=O)(=O)N3CCCCC3)ccc2OC)cc1	?	-13.8%	-6.6%	5.1%	nt	-17.5%
O=C(Nc1nc(-c2ccccn2)cs1)C1COc2ccccc2O1 (stereo not drawn)	5.8%	-22.8%[46.1 µM]	-14.9%	6.6%	0.1	-10.1%
COc1ccc(N2C(=O)CC(Sc3ncn[nH]3)C2=O)c(OC)c1 (stereo not drawn)	14.1µM*	1.9%[46.1 µM]	0.8%	nt	6.1	nt
COC(=O)c1ccc(NC2(C#N)C(=O)Nc3ccccc32)cc1 (stereo not drawn)	-5.6%	-10.7%[46.1 µM]	1.7%	8.7%[38.3 µM]	-2.7	-3.6%
O=c1cc(-c2ccccc2)oc2cc(O)cc(O)c12	8.91µM*	nt	-14.1%	23.1%	-0.3	-21.9%
CCn1c(=O)c2cc(C(=O)N(C)c3ccccc3F)sc2c2ccccc21	25.1µM*	?	nt	nt	nt	nt
CCNc1ccc(S(=O)(=O)N(C)C)cc1NCC(=O)Nc1c(F)cccc1F	?	8.0%	-0.3%	10.5%	-5.7	-18.3%
O=C(Nc1ccc(CN2CCOCC2)cc1)c1ccc(-c2ccc(Cl)cc2Cl)o1	10µM*	-11.8%	nt	15.4%	nt	nt
CC(C)CN1C(=O)/C(=C(/C#N)C(=O)NC2CCCCC2)c2ccccc21	5.01µM*	-17.0%	nt	21.2%	nt	nt
Cc1ccc(S(=O)(=O)Nc2ccnc3ccccc23)cc1	6.8%	-1.4%[46.1 µM]	1.5%	13.7%[38.3 µM]	-5.6	-8.8%
CC(/C=N/NC(=O)Cn1cnc2c1c(=O)n(C)c(=O)n2C)=C\c1ccco1	22.4µM*	43.0%	nt	nt	nt	nt
S=C(c1ccc2c(c1)OCO2)N1CCCCCC1	-12.3%	-6.8%[46.1 µM]	-16.5%	10.4%[38.3 µM]	-7.9	?
Fc1ccc(CNc2nc(-c3ccco3)cc(C(F)(F)F)n2)cc1	?	-16.1%[46.1 µM]	-18.5%	10.1%[38.3 µM]	9.4	?
